# Substitutions are numbered along the chain they refer to.
# Experiments:
# Test in all cases: yeast three-hybrid, YBZ-1, SC-Leu-His + 0.5 mM 3-AT, 4 days
# Conditions in all cases: tags: N-Gal4 AD-HA kept; label: inside an RPR1-promoter hybrid RNA with tandem MS2 sites; ssRNA
# [1] = target: PUM1 PUF domain R5-ISR (Homo sapiens, UniProt Q14671 828-1176, C1007I;R1008S;Q1011R)
# Method in brief: (§1)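 Matching RNA elements and Pumilio-1 PUF domain libraries, randomized at the three base-contacting residues of every repeat, were co-expressed from a centromeric plasmid in strain YBZ-1 (LexA–MS2 coat fusion, HIS3 reporter). The repeat regions were PCR-amplified and Illumina-sequenced from cells grown four days on SC-Leu (input) or SC-Leu-His + 0.5 mM 3-AT (selection). The interaction score is the log change in variant frequency from input to selection. It is computed in log2, with a pseudocount of 1 for absent variants.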
# [2] = target: PUM1 PUF domain R5-RMW (Homo sapiens, UniProt Q14671 828-1176, C1007R;R1008M;Q1011W)
# Method in brief: as §1
# [3] = target: T1, PUM1 PUF domain R6-FHS (Homo sapiens, UniProt Q14671 828-1176, N1043F;Y1044H;Q1047S)
# T1 sequence: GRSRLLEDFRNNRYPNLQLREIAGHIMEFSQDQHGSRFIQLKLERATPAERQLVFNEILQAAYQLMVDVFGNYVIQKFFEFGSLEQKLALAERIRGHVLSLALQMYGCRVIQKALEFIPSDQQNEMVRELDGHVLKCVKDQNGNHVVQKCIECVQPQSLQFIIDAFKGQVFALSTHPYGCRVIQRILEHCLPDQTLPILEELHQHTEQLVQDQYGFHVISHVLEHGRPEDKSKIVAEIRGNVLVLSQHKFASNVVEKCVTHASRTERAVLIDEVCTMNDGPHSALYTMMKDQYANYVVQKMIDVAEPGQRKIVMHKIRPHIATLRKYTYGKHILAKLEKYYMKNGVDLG
# Method in brief: as §1
# [4] = target: PUM1 PUF domain R8-IHR (Homo sapiens, UniProt Q14671 828-1176, N1122I;Y1123H;Q1126R)
# Method in brief: as §1
# [5] = target: PUM1 PUF domain R8-WWR (Homo sapiens, UniProt Q14671 828-1176, N1122W;Y1123W;Q1126R)
# Method in brief: as §1
# [6] = target: PUM1 PUF domain R3-SPF (Homo sapiens, UniProt Q14671 828-1176, C935S;R936P;Q939F)
# Method in brief: as §1
# [7] = target: PUM1 PUF domain R8-GWN (Homo sapiens, UniProt Q14671 828-1176, N1122G;Y1123W;Q1126N)
# Method in brief: as §1
# [8] = target: T2, PUM1 PUF domain R6-RYR (Homo sapiens, UniProt Q14671 828-1176, N1043R;Q1047R)
# T2 sequence: T1 sequence with F216R, H217Y, S220R
# Method in brief: as §1
# [9] = target: PUM1 PUF domain R3-PWS (Homo sapiens, UniProt Q14671 828-1176, C935P;R936W;Q939S)
# Method in brief: as §1
# [10] = target: PUM1 PUF domain R4-DHT (Homo sapiens, UniProt Q14671 828-1176, N971D;Q975T)
# Method in brief: as §1
# [11] = target: PUM1 PUF domain R5-QQC (Homo sapiens, UniProt Q14671 828-1176, C1007Q;R1008Q;Q1011C)
# Method in brief: as §1
# [12] = target: PUM1 PUF domain R5-QHE (Homo sapiens, UniProt Q14671 828-1176, C1007Q;R1008H;Q1011E)
# Method in brief: as §1
# [13] = target: PUM1 PUF domain R5-SAG (Homo sapiens, UniProt Q14671 828-1176, C1007S;R1008A;Q1011G)
# Method in brief: as §1
# [14] = target: PUM1 PUF domain R2-SWG (Homo sapiens, UniProt Q14671 828-1176, N899S;Y900W;Q903G)
# Method in brief: as §1
# [15] = target: PUM1 PUF domain R3-RSF (Homo sapiens, UniProt Q14671 828-1176, C935R;R936S;Q939F)
# Method in brief: as §1
# [16] = target: PUM1 PUF domain R3-IFA (Homo sapiens, UniProt Q14671 828-1176, C935I;R936F;Q939A)
# Method in brief: as §1
# [17] = target: PUM1 PUF domain R7-KSV (Homo sapiens, UniProt Q14671 828-1176, S1079K;N1080S;E1083V)
# Method in brief: as §1
# [18] = target: PUM1 PUF domain R7-RSK (Homo sapiens, UniProt Q14671 828-1176, S1079R;N1080S;E1083K)
# Method in brief: as §1
# [19] = target: PUM1 PUF domain R1-TLR (Homo sapiens, UniProt Q14671 828-1176, S863T;R864L;Q867R)
# Method in brief: as §1
# [20] = target: PUM1 PUF domain R1-YCR (Homo sapiens, UniProt Q14671 828-1176, S863Y;R864C;Q867R)
# Method in brief: as §1
sequence,measurement,setting,value
GGCUAGAACUAGUGGAUCCCCCGGCGCCCGGCGGCUCGAGCCCGGGUAAGUGUCAAUAGUCUGCAUGCCGCCGGGCGCCAUGCCUGCAGGUCGACUCUAGAAAACAUG,binding signal,[1],3.12 log2 enrichment (interaction score)
same,binding signal,[2],3.01 log2 enrichment (interaction score)
GGCUAGAACUAGUGGAUCCCCCGGCGCCCGGCGGCUCGAGCCCGGGUAAGUGUAAAUAGUCUGCAUGCCGCCGGGCGCCAUGCCUGCAGGUCGACUCUAGAAAACAUG,binding signal,[1],1.4 log2 enrichment (interaction score)
same,binding signal,[3],4.18 log2 enrichment (interaction score)
same,binding signal,[4],3.28 log2 enrichment (interaction score)
same,binding signal,[5],4.62 log2 enrichment (interaction score)
same,binding signal,[6],4.55 log2 enrichment (interaction score)
same,binding signal,[7],3.4 log2 enrichment (interaction score)
same,binding signal,[8],3.26 log2 enrichment (interaction score)
same,binding signal,[9],4.23 log2 enrichment (interaction score)
GGCUAGAACUAGUGGAUCCCCCGGCGCCCGGCGGCUCGAGCCCGGGUAAGUGUACAUAGUCUGCAUGCCGCCGGGCGCCAUGCCUGCAGGUCGACUCUAGAAAACAUG,binding signal,[10],2.73 log2 enrichment (interaction score)
GGCUAGAACUAGUGGAUCCCCCGGCGCCCGGCGGCUCGAGCCCGGGUAAGUGUGAAUAGUCUGCAUGCCGCCGGGCGCCAUGCCUGCAGGUCGACUCUAGAAAACAUG,binding signal,[11],4.46 log2 enrichment (interaction score)
same,binding signal,[12],3.04 log2 enrichment (interaction score)
same,binding signal,[13],3.06 log2 enrichment (interaction score)
GGCUAGAACUAGUGGAUCCCCCGGCGCCCGGCGGCUCGAGCCCGGGUAAGUGUAAAAAGUCUGCAUGCCGCCGGGCGCCAUGCCUGCAGGUCGACUCUAGAAAACAUG,binding signal,[14],3.09 log2 enrichment (interaction score)
GGCUAGAACUAGUGGAUCCCCCGGCGCCCGGCGGCUCGAGCCCGGGUAAGUGUAAAGAGUCUGCAUGCCGCCGGGCGCCAUGCCUGCAGGUCGACUCUAGAAAACAUG,binding signal,[14],1.53 log2 enrichment (interaction score)
GGCUAGAACUAGUGGAUCCCCCGGCGCCCGGCGGCUCGAGCCCGGGUAAGUGUAAUUAGUCUGCAUGCCGCCGGGCGCCAUGCCUGCAGGUCGACUCUAGAAAACAUG,binding signal,[15],3.86 log2 enrichment (interaction score)
same,binding signal,[16],3.87 log2 enrichment (interaction score)
same,binding signal,[6],2.3 log2 enrichment (interaction score)
same,binding signal,[9],1.88 log2 enrichment (interaction score)
GGCUAGAACUAGUGGAUCCCCCGGCGCCCGGCGGCUCGAGCCCGGGUAAGUCUAAAUAGUCUGCAUGCCGCCGGGCGCCAUGCCUGCAGGUCGACUCUAGAAAACAUG,binding signal,[17],3.22 log2 enrichment (interaction score)
same,binding signal,[18],3.84 log2 enrichment (interaction score)
GGCUAGAACUAGUGGAUCCCCCGGCGCCCGGCGGCUCGAGCCCGGGUAAGUUUAAAUAGUCUGCAUGCCGCCGGGCGCCAUGCCUGCAGGUCGACUCUAGAAAACAUG,binding signal,[17],3.22 log2 enrichment (interaction score)
same,binding signal,[18],3.42 log2 enrichment (interaction score)
GGCUAGAACUAGUGGAUCCCCCGGCGCCCGGCGGCUCGAGCCCGGGUAAGCGUAAAUAGUCUGCAUGCCGCCGGGCGCCAUGCCUGCAGGUCGACUCUAGAAAACAUG,binding signal,[4],4.48 log2 enrichment (interaction score)
same,binding signal,[5],4.84 log2 enrichment (interaction score)
same,binding signal,[7],5.24 log2 enrichment (interaction score)
GGCUAGAACUAGUGGAUCCCCCGGCGCCCGGCGGCUCGAGCCCGGGUAAGUGAAAAUAGUCUGCAUGCCGCCGGGCGCCAUGCCUGCAGGUCGACUCUAGAAAACAUG,binding signal,[8],1.38 log2 enrichment (interaction score)
GGCUAGAACUAGUGGAUCCCCCGGCGCCCGGCGGCUCGAGCCCGGGUAAGUGUUAAUAGUCUGCAUGCCGCCGGGCGCCAUGCCUGCAGGUCGACUCUAGAAAACAUG,binding signal,[2],0.73 log2 enrichment (interaction score)
GGCUAGAACUAGUGGAUCCCCCGGCGCCCGGCGGCUCGAGCCCGGGUAAGUGUAAAUUGUCUGCAUGCCGCCGGGCGCCAUGCCUGCAGGUCGACUCUAGAAAACAUG,binding signal,[19],1.83 log2 enrichment (interaction score)
same,binding signal,[20],7.79 log2 enrichment (interaction score)
GGCUAGAACUAGUGGAUCCCCCGGCGCCCGGCGGCUCGAGCCCGGGUAAGUGUAAAUCGUCUGCAUGCCGCCGGGCGCCAUGCCUGCAGGUCGACUCUAGAAAACAUG,binding signal,[19],4.21 log2 enrichment (interaction score)
same,binding signal,[20],7.03 log2 enrichment (interaction score)

# — publication PMC8384837, “Expanding the binding specificity for RNA recognition by a PUF domain”
